For part of these data: Measured potencies and affinities stand elsewhere.
How the values were obtained:
Design in all cases: scale not given: direction of the effect not stated beside the values
[1] = target: Protein translocase subunit SecA (Escherichia coli (strain K12)) (UniProt P10408); assay: Assay to Identify E. coli SecA ATPase Inhibitors; format: functional; conditions: 30 µM
[2] = target: T1, Ubiquitin-activating enzyme e1, putative (Leishmania donovani (strain BPK282A1)) (UniProt E9BSI1); assay: Leishmania donovani Ubiquitin Activating Enzyme (LdE1); format: functional; conditions: 30 µM
T1 sequence (whole entry): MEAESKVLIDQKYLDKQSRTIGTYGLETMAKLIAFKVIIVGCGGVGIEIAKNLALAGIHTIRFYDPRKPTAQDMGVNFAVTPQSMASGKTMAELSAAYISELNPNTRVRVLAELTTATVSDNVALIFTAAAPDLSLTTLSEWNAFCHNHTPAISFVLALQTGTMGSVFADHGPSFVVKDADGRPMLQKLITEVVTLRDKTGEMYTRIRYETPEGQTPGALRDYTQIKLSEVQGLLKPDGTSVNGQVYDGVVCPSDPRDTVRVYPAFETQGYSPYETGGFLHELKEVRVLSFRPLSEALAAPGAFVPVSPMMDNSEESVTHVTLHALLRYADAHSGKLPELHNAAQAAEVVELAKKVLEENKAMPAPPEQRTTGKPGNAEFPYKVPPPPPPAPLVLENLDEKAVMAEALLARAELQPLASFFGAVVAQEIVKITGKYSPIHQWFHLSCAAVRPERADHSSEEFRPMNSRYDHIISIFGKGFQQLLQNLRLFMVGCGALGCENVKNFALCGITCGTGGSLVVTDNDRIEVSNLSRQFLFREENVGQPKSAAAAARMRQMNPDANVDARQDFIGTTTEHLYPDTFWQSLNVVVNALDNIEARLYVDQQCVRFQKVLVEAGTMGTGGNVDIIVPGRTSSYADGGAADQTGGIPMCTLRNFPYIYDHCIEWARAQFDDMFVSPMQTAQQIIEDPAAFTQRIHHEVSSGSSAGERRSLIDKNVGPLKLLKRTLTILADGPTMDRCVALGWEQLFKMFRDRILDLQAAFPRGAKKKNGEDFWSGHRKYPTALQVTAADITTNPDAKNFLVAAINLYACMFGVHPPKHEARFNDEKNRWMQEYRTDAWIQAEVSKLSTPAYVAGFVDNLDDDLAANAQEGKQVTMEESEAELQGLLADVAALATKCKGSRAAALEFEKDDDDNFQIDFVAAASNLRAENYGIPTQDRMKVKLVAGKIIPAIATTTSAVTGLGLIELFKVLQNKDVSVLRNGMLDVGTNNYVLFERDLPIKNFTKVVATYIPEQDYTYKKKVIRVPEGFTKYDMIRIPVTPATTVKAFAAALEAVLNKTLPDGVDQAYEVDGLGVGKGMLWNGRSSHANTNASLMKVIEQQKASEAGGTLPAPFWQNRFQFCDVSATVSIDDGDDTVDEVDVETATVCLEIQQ

[3] = target: Sialic acid-binding Ig-like lectin 9 (Homo sapiens) (UniProt Q9Y336); assay: Hs-Siglec9 ALPHAscreen SOP 20170721; conditions: 10 µM
Trypanosoma cruzi = assay: Trypanosoma cruzi phosphomannomutase and mannose-1-phosphate guanylyltransferase assay; format: functional; conditions: 10 µM
[4] = target: T2, Arginase-2, mitochondrial (Homo sapiens) (UniProt P78540); assay: in vitro enzyme assay to detect the production of urea directly proportional to the activity of Arginase II; format: functional; conditions: 33.3 µM; note: in the data most compounds retested in dose-response had high values
T2 sequence (whole entry): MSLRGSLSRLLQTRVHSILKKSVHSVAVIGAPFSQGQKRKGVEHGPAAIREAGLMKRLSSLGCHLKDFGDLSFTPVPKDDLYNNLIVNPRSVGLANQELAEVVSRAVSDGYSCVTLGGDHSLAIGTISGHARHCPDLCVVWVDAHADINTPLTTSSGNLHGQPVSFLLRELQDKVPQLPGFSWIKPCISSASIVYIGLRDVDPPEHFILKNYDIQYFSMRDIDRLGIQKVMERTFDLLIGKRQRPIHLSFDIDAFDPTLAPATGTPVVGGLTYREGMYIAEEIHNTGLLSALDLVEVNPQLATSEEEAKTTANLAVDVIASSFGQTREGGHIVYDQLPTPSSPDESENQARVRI

[5] = target: T3, Proteasome subunit beta (Trypanosoma cruzi) (UniProt O96673); assay: Trypanosoma cruzi proteasome chymotrypsin-like activity (TcProtChymo) assay.; note: in the data most compounds retested in dose-response had high values; format: functional; conditions: 9.37 µM
T3 sequence (whole entry): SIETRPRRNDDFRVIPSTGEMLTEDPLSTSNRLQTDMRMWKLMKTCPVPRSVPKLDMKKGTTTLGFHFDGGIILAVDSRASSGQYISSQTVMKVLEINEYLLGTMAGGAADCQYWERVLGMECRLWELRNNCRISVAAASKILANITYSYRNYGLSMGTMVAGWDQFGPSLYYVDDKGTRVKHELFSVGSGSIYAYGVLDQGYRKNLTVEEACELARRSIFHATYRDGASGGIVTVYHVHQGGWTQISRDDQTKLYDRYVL

Homo sapiens = species: Homo sapiens; assay: To identify inhibition of the IFN signalling (Jak-Stat) pathway via expression of an eGFP reporter gene under the control of an IFN-stimulated response element (ISRE) containing MxA promoter.; format: functional; conditions: 30 µM
[6] = target: T4, Tyrosyl-tRNA synthetase, putative (Trypanosoma cruzi (strain CL Brener)) (UniProt Q4DSP6); assay: Trypanosoma cruzi tyrosyl tRNA synthetase (TcYRS) _High Tyrosine SOP; format: functional; conditions: 30 µM; note: in the data most compounds retested in dose-response had high values
T4 sequence (whole entry): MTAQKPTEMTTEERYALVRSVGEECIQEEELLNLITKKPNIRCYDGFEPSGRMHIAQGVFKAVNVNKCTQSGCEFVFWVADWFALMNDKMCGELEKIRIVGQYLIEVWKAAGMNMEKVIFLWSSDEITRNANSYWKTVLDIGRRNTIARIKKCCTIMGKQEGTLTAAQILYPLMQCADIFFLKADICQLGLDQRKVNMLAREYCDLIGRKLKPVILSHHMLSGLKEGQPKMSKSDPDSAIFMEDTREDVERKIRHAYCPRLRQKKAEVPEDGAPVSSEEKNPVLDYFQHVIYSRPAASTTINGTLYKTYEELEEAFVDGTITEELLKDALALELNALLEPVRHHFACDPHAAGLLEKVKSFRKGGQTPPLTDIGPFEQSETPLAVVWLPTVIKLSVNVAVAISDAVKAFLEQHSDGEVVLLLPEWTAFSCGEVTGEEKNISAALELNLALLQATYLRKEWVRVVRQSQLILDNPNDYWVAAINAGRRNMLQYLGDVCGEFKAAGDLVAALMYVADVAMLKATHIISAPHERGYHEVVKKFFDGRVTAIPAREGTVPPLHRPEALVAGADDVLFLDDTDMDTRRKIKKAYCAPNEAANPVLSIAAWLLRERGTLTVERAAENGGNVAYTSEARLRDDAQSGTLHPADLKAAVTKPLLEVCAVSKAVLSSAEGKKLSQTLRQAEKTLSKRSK

[7] = target: T4, Tyrosyl-tRNA synthetase, putative (Trypanosoma cruzi (strain CL Brener)); assay: Trypanosoma cruzi tyrosyl tRNA synthetase (TcYRS) SOP; format: functional; conditions: 30 µM
[8] = target: Chromo domain-containing protein 1 (Saccharomyces cerevisiae (strain ATCC 204508 / S288c) (Baker's yeast)) (UniProt P32657); assay: ScCHD-1 Enzyme Inhibition Assay; format: functional; conditions: 30 µM; note: in the data most compounds retested in dose-response had high values
Chain of Chromo domain-containing protein 1 (Saccharomyces cerevisiae (strain ATCC 204508 / S288c) (Baker's yeast)) (P32657 whole entry, the tested form may be a part): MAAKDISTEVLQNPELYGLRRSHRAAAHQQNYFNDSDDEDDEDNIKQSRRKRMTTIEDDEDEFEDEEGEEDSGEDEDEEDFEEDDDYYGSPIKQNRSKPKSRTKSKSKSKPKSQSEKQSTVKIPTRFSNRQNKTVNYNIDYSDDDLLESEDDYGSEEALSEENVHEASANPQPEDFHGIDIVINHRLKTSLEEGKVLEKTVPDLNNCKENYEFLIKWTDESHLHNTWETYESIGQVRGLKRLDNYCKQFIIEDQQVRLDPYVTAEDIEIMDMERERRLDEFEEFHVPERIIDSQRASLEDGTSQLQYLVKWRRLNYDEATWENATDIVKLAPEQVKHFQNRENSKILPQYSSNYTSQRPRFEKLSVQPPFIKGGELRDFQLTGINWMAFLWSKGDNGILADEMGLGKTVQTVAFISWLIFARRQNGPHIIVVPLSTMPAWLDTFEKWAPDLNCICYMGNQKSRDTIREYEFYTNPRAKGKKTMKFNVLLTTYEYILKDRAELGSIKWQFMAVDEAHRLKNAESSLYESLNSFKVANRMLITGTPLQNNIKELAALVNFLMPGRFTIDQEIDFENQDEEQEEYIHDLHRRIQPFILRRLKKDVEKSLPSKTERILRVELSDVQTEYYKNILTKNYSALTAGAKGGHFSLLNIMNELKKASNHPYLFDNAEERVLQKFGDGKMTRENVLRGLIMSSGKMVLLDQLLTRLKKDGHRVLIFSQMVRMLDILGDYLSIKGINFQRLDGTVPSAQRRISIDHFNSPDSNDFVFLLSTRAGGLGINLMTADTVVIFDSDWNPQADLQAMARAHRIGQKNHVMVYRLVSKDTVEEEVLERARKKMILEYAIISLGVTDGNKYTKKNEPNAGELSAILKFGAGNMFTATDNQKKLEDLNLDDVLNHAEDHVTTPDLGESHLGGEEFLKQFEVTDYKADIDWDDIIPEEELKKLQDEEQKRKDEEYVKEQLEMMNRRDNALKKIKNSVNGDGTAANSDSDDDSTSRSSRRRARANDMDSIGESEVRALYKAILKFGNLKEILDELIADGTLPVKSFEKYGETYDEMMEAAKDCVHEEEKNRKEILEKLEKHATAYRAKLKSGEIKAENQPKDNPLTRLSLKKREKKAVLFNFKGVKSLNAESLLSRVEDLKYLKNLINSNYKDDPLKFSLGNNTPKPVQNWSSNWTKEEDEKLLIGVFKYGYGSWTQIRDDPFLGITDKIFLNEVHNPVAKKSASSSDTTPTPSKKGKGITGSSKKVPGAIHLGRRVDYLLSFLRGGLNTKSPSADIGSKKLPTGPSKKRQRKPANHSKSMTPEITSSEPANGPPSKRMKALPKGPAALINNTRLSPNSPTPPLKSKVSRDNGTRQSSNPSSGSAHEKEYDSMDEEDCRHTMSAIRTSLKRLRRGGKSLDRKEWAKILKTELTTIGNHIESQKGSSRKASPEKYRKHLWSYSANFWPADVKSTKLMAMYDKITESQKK

Chain of Protein translocase subunit SecA (Escherichia coli (strain K12)) (P10408 whole entry): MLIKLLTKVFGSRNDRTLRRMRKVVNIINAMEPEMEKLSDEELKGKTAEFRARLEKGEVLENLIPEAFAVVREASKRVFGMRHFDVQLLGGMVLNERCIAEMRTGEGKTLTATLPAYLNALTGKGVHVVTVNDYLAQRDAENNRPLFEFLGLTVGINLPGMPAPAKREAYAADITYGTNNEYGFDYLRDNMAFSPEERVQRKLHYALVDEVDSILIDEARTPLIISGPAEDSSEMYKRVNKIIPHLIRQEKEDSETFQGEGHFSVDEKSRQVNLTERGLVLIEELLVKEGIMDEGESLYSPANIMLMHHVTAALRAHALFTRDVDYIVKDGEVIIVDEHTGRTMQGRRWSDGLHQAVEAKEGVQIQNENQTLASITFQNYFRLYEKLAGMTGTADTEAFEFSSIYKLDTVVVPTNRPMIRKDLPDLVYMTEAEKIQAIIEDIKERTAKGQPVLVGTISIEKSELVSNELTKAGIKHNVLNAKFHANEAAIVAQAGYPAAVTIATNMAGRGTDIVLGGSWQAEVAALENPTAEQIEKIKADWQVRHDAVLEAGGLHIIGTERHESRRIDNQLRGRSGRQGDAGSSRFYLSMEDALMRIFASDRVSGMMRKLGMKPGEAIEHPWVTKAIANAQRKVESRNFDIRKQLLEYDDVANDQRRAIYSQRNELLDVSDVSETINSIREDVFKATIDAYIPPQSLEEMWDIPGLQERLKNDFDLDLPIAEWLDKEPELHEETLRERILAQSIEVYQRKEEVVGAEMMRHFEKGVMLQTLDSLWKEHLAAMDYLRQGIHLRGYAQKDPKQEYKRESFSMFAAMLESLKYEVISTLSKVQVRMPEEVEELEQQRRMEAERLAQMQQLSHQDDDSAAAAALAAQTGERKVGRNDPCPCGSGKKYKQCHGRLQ
Chain of Sialic acid-binding Ig-like lectin 9 (Homo sapiens) (Q9Y336 whole entry): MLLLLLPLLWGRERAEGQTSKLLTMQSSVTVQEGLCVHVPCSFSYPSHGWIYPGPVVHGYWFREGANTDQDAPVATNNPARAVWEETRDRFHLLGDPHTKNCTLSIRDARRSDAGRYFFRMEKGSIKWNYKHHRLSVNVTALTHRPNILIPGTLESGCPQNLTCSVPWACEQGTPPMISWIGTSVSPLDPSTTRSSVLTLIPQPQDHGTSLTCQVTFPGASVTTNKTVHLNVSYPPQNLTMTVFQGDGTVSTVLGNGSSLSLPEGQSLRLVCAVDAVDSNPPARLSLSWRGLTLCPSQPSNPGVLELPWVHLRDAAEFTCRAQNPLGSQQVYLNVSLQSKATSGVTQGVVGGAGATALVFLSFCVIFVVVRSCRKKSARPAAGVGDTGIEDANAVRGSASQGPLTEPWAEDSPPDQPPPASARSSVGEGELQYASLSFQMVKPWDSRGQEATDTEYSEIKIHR

Row | Compound | Percent Effect [1] [%] | Percent Effect [2] [%] | Percent Effect [3] [%] | Percent Effect (Trypanosoma cruzi) [%] | Percent Effect [4] [%] | Percent Effect [5] [%] | Percent Effect (Homo sapiens) [%] | Percent Effect [6] [%] | Percent Effect [7] [%] | Percent Effect [8] [%]
1 | Cn1cccc1C(=O)N1CCCC2(CCCN2Cc2cccnc2)C1 (stereo not given) | -10.1 | -1.3 | -0.843 | -1.85 | -6.88 | 7.33 | 9.38 | -2.63 | 2.56 | -0.361
2 | COc1ccccc1-c1noc(CN2CCCC2Cn2cccn2)n1 (stereo not given) | -4.25 | -13.3 | 1.74 | 3.01 | -0.444 | 14.3 | 1.34 | 1.58 | 0 | -7.06
3 | O=C(CSC1CCc2ccccc2NC1=O)NCCO (stereo not given) | -0.348 | 13.5 | 0.884 | 1.84 | -3.15 | 15.6 | 25.1 | 5.85 | 14.6 | -1.22
4 | Cc1cc(-c2nn(C)c(Cl)c2CN2CCOCC2CC(=O)O)no1 (stereo not given) | -6.59 | 10.8 | 10.3 | 5.92 | 15.7 | 12.2 | 22.2 | 7.98 | 12.2 | -0.504
5 | CCCc1cc(C(=O)N2CCOC(c3nc(-c4cccs4)no3)C2)no1 (stereo not given) | -3.79 | 9.33 | 6.29 | 3.55 | 2.21 | 7.55 | 17 | -12.7 | 2.5 | -19.9
6 | CCOc1ccc(Cl)c(C(=O)NCc2ccc(C(=O)NC)cc2)n1 | -5.52 | 15.4 | -5.92 | 4.79 | 4.92 | 8.62 | 9.74 | 5.26 | 20.5 | 0.666
7 | Cc1[nH]ncc1C(=O)N1CCN(CC(O)C(C)(C)C)CC1 (stereo not given) | -2.19 | 17.9 | -6.77 | 7.23 | -2.46 | 8.79 | -1.39 | 6.22 | 20.5 | -6.95
8 | CNC(=O)CN1CCCC12CCN(C(=O)c1ccsc1)CC2 | -4.84 | 27.3 | 3.61 | 3.94 | -1.83 | 5.06 | 1.81 | 6.76 | -92.5 | -11.2
9 | O=S(=O)(CCNC1CCc2ncnn2C1)c1ccccc1 (stereo not given) | -0.316 | 0 | 9.36 | 0.746 | -1.43 | 5.09 | 0.944 | 1.96 | 4.71 | 5.51
